Sampled rows, rich in hits. Any-hit rate of the full collection: about 3.6%.
mHTT CaM bind – disrupts binding of mutant huntingtin to calmodulin; P42858; AlphaScreen His-mHTT/GST-CaM binding, luminescence; inhibition, % at 15 µM; 3.6% of 190,000 active; AID 1671202;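 further: 0% = both proteins with DMSO and 100% = one protein alone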
Pf apPOL inh – Pf-apPOL DNA polymerase inhibition. 0.25% of 210,000 active. inhibition, % at 10 µM. Recombinant Pf-apPOL, molecular beacon fluorescence, 1.5 h
* = called active by the depositor; i = inactive; . = no result shown; ! = not active in a repeat. No stated cut-off is given here; in the data, active means inhibition above about 50%; inactive means the rest.

SMILES	mHTT CaM bind	Pf apPOL inh
CC(=O)c1ccc(NC(=O)CN(C)S(=O)(=O)c2ccc3[nH]c4c(c3c2)CCCC4)cc1	41	-2
O=C(Nc1ccc(Br)cc1F)C1CCCN(c2cc(-n3cccn3)ncn2)C1 (centres undefined)	-15	-2
O=C(O)CC(C(=O)O)N1C(=O)C(=Cc2ccco2)SC1=S (centres undefined)	-1	31
O=C(NC(c1ccc([N+](=O)[O-])cc1)c1cc(Cl)c2cccnc2c1O)c1cccnc1 (centres undefined)	53*	-9
COc1cccc(N2CCN(C(=O)c3ccc4c(c3)NC(=O)C3CCCCN43)CC2)c1 (centres undefined)	30	2
CN1C(=O)c2ccc(NC(=O)c3cc4ccccc4o3)cc2C1=O	7	-5
COc1cc([N+](=O)[O-])cc2c1NC(C(C)C)C1CC=CC21 (centres undefined)	16	-4
O=C1c2cccc(Cl)c2C(=O)c2c1cccc2N1CCOCC1	88*	10
CCC(=O)NC(c1ccccc1OC)c1cc(Cl)c2cccnc2c1O (centres undefined)	87*	2
CCOc1ccccc1NC(=O)C1c2ccccc2C(=O)N2CCc3ccccc3C12 (centres undefined)	15	1
COc1ccc(/C=C2\SC(=O)N(CNc3ccccc3OC)C2=O)cc1	32	-2
CCc1ccc(NC(=O)CN(c2cc(Cl)ccc2OC)S(C)(=O)=O)cc1	8	-2
COc1ccccc1-c1nc(C2CCN(C(=O)c3cccc(F)c3)CC2)no1	13	0
CCOC(=O)COc1ccc2c(c1)OC(=Cc1cccc(OC)c1OC)C2=O	0	-2
CCCC(=O)Nc1ccc(NC(=O)COc2ccc(Cl)cc2Cl)cc1	9	6
COC(=O)Oc1ccc2c(=O)c(-c3ccccc3Cl)coc2c1	61*!	-4
O=C(CCCNS(=O)(=O)c1cccs1)Nc1ccc(F)c(F)c1	-5	-4
COc1c(O)cc2c(c1O)C1OC(CO)C(O)C(O)C1OC2=O (centres undefined)	.	-10
CC(C)(C)c1ccc(Cn2c(N)nc3ccccc32)cc1	89*	-4
CNC(=O)N1CCCC(c2cccc(C(=O)NCc3ccc(F)cc3)c2)C1 (centres undefined)	-2	1
O=C(/C=C/c1ccccc1)Nc1c2c(nn1-c1ccc(Cl)cc1)CSC2	56*	-9
COc1cccc(C2C3=C(CCCC3=O)Nc3nc(-c4cccc(Cl)c4)nn32)c1OC (centres undefined)	33	-5
CC(=O)NC1=NC(=O)/C(=C\c2cccc(F)c2)S1	1	16
CCc1ccc(C2=C/C(=C\c3ccc(C)o3)C(=O)O2)cc1	69*	7
Cc1nc(CCNC(=O)C2CCCN2C(=O)c2cccc(Cl)c2)cs1 (centres undefined)	0	0
SMILES	mHTT CaM bind	Pf apPOL inh
CCc1ccccc1NC(=O)c1ccc(OC(C)C)cc1	-11	-7
Cc1ccccc1Nc1nc(-c2c(C)nc3sccn23)cs1	56*	-4
COc1ccc(C=Nc2ccc(Nc3ccccc3)cc2)cc1O	87*	-57
COc1ccc(NC(=O)N2CCC3(CC2)Nc2cc(F)ccc2-n2cccc23)c(OC)c1	61*	-1
Oc1ccccc1C(Nc1ccccn1)c1ccc2cccnc2c1O (centres undefined)	100*	-10
COc1cccc(-c2nc(C3CCN(C(=O)c4nccc5ccccc45)CC3)no2)c1	98*	-6
Cc1cc(C(=O)N2CCC(c3nnc(-c4ccc(F)cc4)o3)CC2)c(C)o1	100*	-5
Nc1ccc(-c2cc(-c3ccccc3)nc(-c3ccc(N)cc3)n2)cc1	8	-6
CCN(CC)CCCOc1ccc(OC)cc1	-8	-4
O=c1ccc(S(=O)(=O)N2CCCC2)cn1Cc1cccc(F)c1	-1	2
Cc1oc(C2CCN(C(=O)c3ccccc3Cl)CC2)nc1C(=O)N1CCOCC1	-3	1
COc1ccc(CCNC(=O)c2ccc3[nH]c4c(c3c2)CN(C(C)=O)CC4)cc1OC	46	-8
O=[N+]([O-])c1ccc(N2CCN(S(=O)(=O)c3ccccc3)CC2)cc1SCc1ccco1	98*	-9
Cc1cc(/C=C2\SC(=O)NC2=O)c(C)n1-c1ccc(I)cc1	12	7
O=C(Nc1nc2c(s1)CCCC2)c1ccc(-n2cccn2)nn1	3	0
Nc1ccccc1C(=O)NNC(=O)c1ccc(Cl)cc1	.	7
COc1ccc(OC)c(/C=C2\NC(=O)N(Cc3ccc(Br)cc3)C2=O)c1	-57	-4
COc1ccc(-n2nc(C(=O)NCC(=O)NCc3cccnc3)c3ccccc3c2=O)cc1OC	1	-4
COc1ccc(CC(=O)c2ccc(O)c(CN3CCC(C)CC3)c2O)cc1OC	3	-10
O=[N+]([O-])c1ccc(C2Nc3ccc(F)cc3C3C=CCC32)cc1 (centres undefined)	91*	-29
O=[N+]([O-])c1cccc2c1NC(c1ccc(Cl)cc1)C1CC=CC21 (centres undefined)	86*	1
CCCN(C)Cc1nc2nc(C)cc(N3CCCCCC3)n2n1	19	-7

Screening results deposited in PubChem by University of Kansas High Throughput Screening Laboratory.
